An excerpt weighted towards active compounds, which were near 3.6% of everything screened.
Wnt act: activates Wnt/beta-catenin signaling in a reporter cell assay; activation, % at 9.35 µM; activator, plate reader; hit rate 1.2% among 300,000; AID 743398; in the data active = activation above about 30%, passing the limit was not always enough; inconclusive = no clear call, values can overlap the other calls;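 also: 0% = neutral control wells and 100% = positive control wells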
A3A deaminase: human APOBEC3A DNA deaminase inhibition; recombinant A3A, FAM/TAMRA ssDNA deamination fluorescence; inhibition, % at 20 µM; hit rate 0.41% among 330,000; AID 493011;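 active = at least 40% inhibition at 20 µM here, with at most 30% in a related deaminase screen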;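 also: plate controls were A3A with DMSO for no effect and wells lacking A3A enzyme for full effect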
Target sequence (P31941 whole entry, looked up): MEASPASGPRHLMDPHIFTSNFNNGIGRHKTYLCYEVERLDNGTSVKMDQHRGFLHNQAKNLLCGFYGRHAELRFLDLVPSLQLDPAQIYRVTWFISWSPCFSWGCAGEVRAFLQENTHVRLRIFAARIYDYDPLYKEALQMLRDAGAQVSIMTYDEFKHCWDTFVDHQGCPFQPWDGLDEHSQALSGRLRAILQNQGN
MITF TRPM1 HTS: MITF TRPM1 promoter activation in melanoma cells | SK-MEL-5 TRPM1-promoter luciferase, 24 h; % of positive control, neutral wells = 0 | activation, % at 12.5 µM | hit rate 0.75% among 300,000;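 active = mean activation of at least 80% with every replicate also reaching 80%; inconclusive = mean reaches 80% but some replicate falls short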;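 also: 0% = neutral control wells and 100% = parthenolide positive control wells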
esBAF inh: SWI/SNF esBAF complex inhibition | mouse ES cells, Bmi1-luciferase knock-in reporter, 24 h; 100% = twice the neutral-well signal | reporter increase, % at 12.5 µM | hit rate 2% among 350,000 | AID 602393; in the data active = activation above about 40%; inconclusive = no clear call, values can overlap the other calls;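 also: 0% = median of the plate's neutral control wells and 100% = double that signal; a rise in the Bmi1 reporter signal indicates esBAF inhibition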
A3G deaminase: inhibitors of human APOBEC3G DNA deaminase; recombinant A3G, ssDNA deamination FAM/TAMRA fluorescence; Q9HC16; inhibition, % at 20 µM; hit rate 0.28% among 330,000;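 active = inhibition of at least 40% at 20 µM, with no more than 30% in the related APOBEC3A deaminase screen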;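 also: plate controls were DMSO wells with A3G for no effect and wells lacking A3G enzyme for full effect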
PHOSPHO1 block: inhibitors of human PHOSPHO1 phosphatase; recombinant PHOSPHO1, absorbance phosphatase assay; inhibition, % at 13.3 µM; hit rate 1.1% among 290,000; in the data active = inhibition above about 60%
Target sequence (Q8TCT1 whole entry, looked up): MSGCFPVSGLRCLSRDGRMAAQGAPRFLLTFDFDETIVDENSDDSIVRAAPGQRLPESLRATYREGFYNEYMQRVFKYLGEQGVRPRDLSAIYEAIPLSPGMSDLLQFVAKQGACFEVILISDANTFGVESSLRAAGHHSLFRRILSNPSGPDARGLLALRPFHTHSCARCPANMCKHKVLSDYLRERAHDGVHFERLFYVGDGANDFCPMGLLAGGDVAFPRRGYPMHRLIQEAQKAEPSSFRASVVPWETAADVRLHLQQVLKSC
* = called active by the depositor; ? = inconclusive; . = no result given.

SMILES	Wnt act	A3A deaminase	MITF TRPM1 HTS	esBAF inh	A3G deaminase	PHOSPHO1 block
Cc1ccc(S(=O)(=O)N(C)C[C@@H]2OCCCC[C@H](C)Oc3ccc(NC(=O)CCC(F)(F)F)cc3C(=O)N([C@@H](C)CO)C[C@H]2C)cc1	.	.	.	-0.4	.	.
C[C@@H]1CN([C@@H](C)CO)C(=O)c2cc(NC(=O)Nc3ccc4c(c3)OCO4)ccc2O[C@H]1CN(C)Cc1ccncc1	.	.	.	1.3	.	.
CC(=O)n1c2ccccc2c2c1c1ccccc1n2C	7.5	0.2	-8.2	-7.1	-3.7	18.1
O=C(c1cccs1)N1CCN(c2nc3c(F)cc(F)cc3s2)CC1	1.1	0.3	48.2	43.1*	-5.6	.
O=C(NCCc1ccc(Cl)cc1)c1n[nH]c2ccccc12	2.0	-5.0	50.0	.	-20.5	-1.7
COc1ccc(OCc2cc(C(=O)NC(C)c3cnn(C)c3)no2)c(Cl)c1 (stereo not given)	24.9	-5.9	81.4*	53.9*	-5.9	45.3
CN(C)S(=O)(=O)N1CCc2ccc(NC(=O)c3ccccc3Cl)cc2C1	1.8	-5.2	15.4	8.9	-10.0	.
O=C(Nc1ccccc1)O/N=C/c1ccc(F)cc1	14.2	-7.7	.	48.0*	-5.2	18.3
Cc1cccc(C)c1NC(=O)CN	44.8*	1.5	-3.6	-7.7	-0.5	44.6
O=C(Nc1ccc(CN2CCOCC2)cc1)c1ccc2ccccc2c1	2.2	0.2	73.9	60.7*	-5.1	-0.3
Cn1cnnc1SCC(=O)Nc1ccc2nc(SCc3cccc4ccccc34)sc2c1	.	-1.2	-4.8	.	-7.3	4.6
CCc1cc2c(N=Nc3c(O)[nH]c4ccccc34)ncnc2s1	.	-2.6	-13.3	.	-11.1	-9.3
COc1ccccc1Nc1nc(-c2sc(NC(=O)c3ccc([N+](=O)[O-])cc3)nc2C)cs1	.	-5.4	.	.	-5.4	-113.3
c1ccc(-c2cc(N3CCCCCC3)n[nH]2)cc1	.	-1.5	2.4	57.7*	-5.5	-6.7
c1ccc(CSCc2cn3ccccc3n2)cc1	19.5	1.2	72.3	70.5*	-2.1	16.8
CC(=O)c1c(C)[nH]c(C(=O)Nc2ccc(C)c(C)c2)c1C	55.4*	-1.3	.	84.8*	-4.2	-0.3
CCc1cc(C(=O)Cc2nc3ccccc3[nH]2)c(O)cc1O	33.6*	0.2	20.5	47.0*	-2.0	7.4
c1ccc(CCn2nnnc2CN2CCCc3ccccc32)cc1	.	-3.1	-7.3	4.4	-5.1	64.5*
Cc1ccc(NC(=O)C(C)N2C(=O)c3ccccc3S2(=O)=O)cc1Cl (stereo not given)	-1.7	0.6	6.2	.	-1.9	.
CCn1c(SCc2nc3cc(OC)c(OC)cc3c(=O)[nH]2)nc2ccccc21	-0.7	0.1	13.3	-5.1	-6.4	60.0*
C[C@@H]1CCCCO[C@H](CN(C)S(=O)(=O)c2ccccc2)[C@@H](C)CN([C@H](C)CO)C(=O)c2cc(NC(=O)NC3CCCCC3)ccc2O1	.	.	.	-3.8	.	.
COc1ccc(-c2noc(-c3cccs3)n2)cc1OC	59.6*	-1.4	.	53.1*	-10.8	33.1
CSCCC(NC(=O)OC(C)(C)C)C(=O)Oc1ccc2c(=O)c(-c3ccc4c(c3)OCCO4)coc2c1 (stereo not given)	36.7*	-6.1	.	-5.2	-5.1	-4.2
COc1ccc(-c2ccc3sc4ccccc4c(=O)c3c2)cn1	38.8*	0.4	50.0	11.6	1.0	.
O=C(C[C@@H]1CC[C@H](NC(=O)Cc2ccccn2)[C@@H](CO)O1)NCCc1ccncc1	.	.	.	-4.7	.	.
SMILES	Wnt act	A3A deaminase	MITF TRPM1 HTS	esBAF inh	A3G deaminase	PHOSPHO1 block
Cc1ccccc1NC(=O)NCCCN1CCN(C2CCCCC2)CC1	.	-3.4	-0.9	-5.5	-4.3	-10.0
Cn1nnnc1SCc1csc(Nc2ccccc2)n1	.	-3.6	58.4	?	-4.2	94.9*
Nc1cc(-c2ccc(Cl)cc2)nn1-c1ccccc1	48.6*	3.1	119.1*	58.0*	1.4	27.1
Cc1nn(-c2ccccc2)c(N)c1N=Nc1ccc2ccccc2c1	11.8	-3.5	57.7	?	-2.3	-0.2
C=CCNc1nc2c3ccccc3n(C(C)=O)c2s1	4.2	-1.7	2.4	23.0	-1.7	69.9*
C=CCNc1sc(C(=O)C(C)(C)C)c(N)c1C#N	-0.9	1.0	7.5	-14.5	-3.9	-23.9
O=c1c2ccccc2oc2cc(Br)ccc12	-3.2	.	21.7	70.5*	.	.
COC(=O)C1CCCCN1C(=O)c1ccc2oc(C(C)C)nc2c1 (stereo not given)	6.4	-3.5	11.6	21.3	-4.6	19.0
COC(=O)/C(C(C)=O)=C(\C=C\N(C)C)N(C)C	0.4	-2.4	0.0	-7.0	-5.7	2.4
C[C@@H]1CN([C@@H](C)CO)C(=O)c2cc(NS(=O)(=O)c3ccccc3)ccc2O[C@@H]1CN(C)C(=O)Nc1ccccc1	.	.	.	-6.1	.	.
S=c1[nH]nc(COc2ccccc2)n1/N=C/c1ccc(Br)cc1	2.4	-5.7	-0.7	-6.2	-0.7	-23.3

Screening data: PubChem, several laboratories
